# Measured values from PubChem BioAssay AID720664 (National Center for Advancing Translational Sciences (NCATS), 2013).
# Inconclusive results are not listed. The source made the active and inactive calls. Calls come from the whole dose curve; as a rule, active = well fitted inhibition curve with a large enough effect; inconclusive = small, poorly fitted or top-dose-only effect; inactive = flat fitted curve, though single readings scatter.
# Biological target: Galactokinase (Homo sapiens) (UniProt P51570)
# Sequence (P51570 whole entry, looked up): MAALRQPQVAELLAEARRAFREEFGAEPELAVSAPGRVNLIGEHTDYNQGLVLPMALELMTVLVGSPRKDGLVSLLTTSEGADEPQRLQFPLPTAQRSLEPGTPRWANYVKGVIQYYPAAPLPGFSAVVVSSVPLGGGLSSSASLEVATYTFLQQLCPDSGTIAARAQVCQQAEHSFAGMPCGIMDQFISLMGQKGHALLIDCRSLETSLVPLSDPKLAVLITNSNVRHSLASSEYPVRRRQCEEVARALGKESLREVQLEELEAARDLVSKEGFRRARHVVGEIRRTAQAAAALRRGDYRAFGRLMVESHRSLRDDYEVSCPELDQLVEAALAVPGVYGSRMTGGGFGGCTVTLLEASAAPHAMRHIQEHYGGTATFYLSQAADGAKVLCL
# Assay: qHTS for Inhibitors of Human Galactokinase (GALK): SAR round 3
# Conditions: ADP detection luminescence, 1 h; series mostly up to 57.5 µM; activity change, negative = inhibition: at the top concentration
# Outline: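 Human GALK (5 nM) with 35 µM ATP and 100 µM galactose in 20 mM HEPES pH 8.0, 5 mM MgCl2, 60 mM NaCl reacted 1 h at room temperature. Luminescent ADP detection was used; qHTS retest of cherry-picked actives.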
Compound,"activity change, negative = inhibition",Potency
O=C1CCCC2=C1C(c1c(Cl)cccc1Cl)N=C(Nc1nc3ccccc3o1)N2 (centres undefined),-16.4% (inactive),
O=C1CCCC2=C1C(c1[nH]ncc1Cl)N=C(Nc1ccccc1)N2 (centres undefined),1.36% (inactive),
Cc1ccc(C2N=C(Nc3nc4ccccc4o3)NC3=C2C(=O)CCC3)s1 (centres undefined),-21.2% (inactive),
O=C(Nc1nnc(S(=O)(=O)N2CCOCC2)s1)c1cccc(Br)c1,-11.9% (inactive),
O=C1CCCC2=C1C(c1ccccc1Br)N=C(Nc1nc3ccccc3o1)N2 (centres undefined),,6.11 µM (active)
N#CC1=C(Nc2nc3ccccc3o2)OC2=C(C(=O)CCC2)C1c1[nH]ncc1Cl (centres undefined),1.8% (inactive),
Cc1ccc2oc(NC3=NC(c4[nH]ncc4Cl)C4=C(CCCC4=O)N3)nc2c1 (centres undefined),0.986% (inactive),
O=C1C2=C(CN1c1ccccc1)NC(Nc1nc3ccccc3o1)=NC2c1ccccc1Cl (centres undefined),-6.41% (inactive),
O=C1CCCC2=C1C(c1[nH]ncc1Cl)NC(=S)N2 (centres undefined),0.552% (inactive),
Cc1cc(NC2=NC(c3[nH]ncc3Cl)C3=C(CCCC3=O)N2)no1 (centres undefined),-5.6% (inactive),
Cc1noc(C)c1S(=O)(=O)Nc1ccc(C(=O)Nc2ccc(OC(F)(F)F)cc2)cc1,3.01% (inactive),
O=C1CCCC2=C1C(c1cccc(F)c1)N=C(Nc1nc3ccccc3o1)N2 (centres undefined),-24.3% (inactive),
O=C1CCCC2=C1C(c1[nH]ncc1Cl)NC(=NCc1ccncc1)N2 (centres undefined),-0.0488% (inactive),
CC1=C(C(=O)NC2CC2)C(c2nn(C)cc2Cl)N=C(Nc2nc3ccccc3o2)N1 (centres undefined),-29.6% (inactive),
Cc1nc(CN=C2NC3=C(C(=O)CCC3)C(c3[nH]ncc3Cl)N2)cs1 (centres undefined),-0.394% (inactive),
O=C1CCCC2=C1C(c1[nH]ncc1Cl)N=C(Nc1ccn[nH]1)N2 (centres undefined),3.24% (inactive),
O=C1CCCC2=C1C(c1[nH]ncc1Cl)N=C(Nc1nc3cc([S+](=O)([O-])N4CCOCC4)ccc3o1)N2 (centres undefined),-1.21% (inactive),
CC1(C)CC(=O)C2=C(C1)NC(Nc1nc3ccccc3o1)=NC21CCCC1,-18.6% (inactive),
COc1ccccc1NC(=O)C1=C(C)NC(Nc2nc3ccccc3o2)=NC1c1ccccc1Br (centres undefined),-19.2% (inactive),
O=C1CCCC2=C1C(c1[nH]ncc1Cl)NC(=NCc1nccs1)N2 (centres undefined),3.63% (inactive),

Compound,"activity change, negative = inhibition",Potency
O=C1CCCC2=C1C(c1[nH]ncc1Cl)NC(=NCc1cccs1)N2 (centres undefined),0.544% (inactive),
O=C1CCCC2=C1C(c1[nH]ncc1Cl)NC(=NCc1ncc[nH]1)N2 (centres undefined),1.65% (inactive),
COC(=O)c1ccc2nc(NC3=NC(c4[nH]ncc4Cl)C4=C(CCCC4=O)N3)oc2c1 (centres undefined),-1.92% (inactive),
Cc1nc(Nc2nc3ccccc3o2)nc(-c2ccccc2Br)c1C(=O)NCc1ccccc1,2.91% (inactive),
O=C1CCCC2=C1C(c1[nH]ncc1Cl)NC(=NCc1ccco1)N2 (centres undefined),-8.02% (inactive),
CC1=C(C(=O)Nc2nc3ccccc3s2)C(c2[nH]ncc2Cl)N=C(Nc2nc3ccccc3o2)N1 (centres undefined),-9.72% (inactive),
O=C1CCCC2=C1C(c1cccc(Cl)c1)N=C(Nc1nc3ccccc3o1)N2 (centres undefined),-2.3% (inactive),
CCOC(=O)c1cnc(NC2=NC(c3ccccc3Cl)C3=C(CCCC3=O)N2)o1 (centres undefined),1.33% (inactive),
CN(C)c1ccc(C2N=C(Nc3nc4ccccc4o3)NC3=C2C(=O)CCC3)cc1 (centres undefined),-0.254% (inactive),
O=C1CCCC2=C1C(c1ccccc1Cl)N=C(Nc1ncc(-c3ccccc3)o1)N2 (centres undefined),8.02% (inactive),
COc1cccc2nc(Nc3nc4ccccc4o3)nc(-c3ccccc3Cl)c12,-7.85% (inactive),
CC1=C(C(=O)Nc2nncs2)C(c2[nH]ncc2Cl)N=C(Nc2nc3ccccc3o2)N1 (centres undefined),,12.2 µM (active)
O=C1CCCC2=C1C(c1[nH]ncc1Cl)N=C(Nc1nc3cc(Cl)ccc3o1)N2 (centres undefined),3.78% (inactive),
O=C1CCCC2=C1C(c1ncccc1Br)N=C(Nc1nc3ccccc3o1)N2 (centres undefined),-27.8% (inactive),
CC1=C(C(=O)Nc2ccon2)C2(CCCC2)N=C(Nc2nc3ccccc3o2)N1,,17.2 µM (active)
O=C1CCCC2=C1C1(CCCC1)N=C(Nc1nc3cc(Cl)ccc3o1)N2,-24.4% (inactive),
O=C1CCCC2=C1C(c1[nH]ncc1Cl)N=C(Nc1cccnc1)N2 (centres undefined),0.256% (inactive),
O=C1CCCC2=C1C(c1ccncc1Cl)N=C(Nc1nc3ccccc3o1)N2 (centres undefined),,19.3 µM (active)
O=C1CCCC2=C1C(c1ccc(Cl)cc1)N=C(Nc1nc3ccccc3o1)N2 (centres undefined),-5.92% (inactive),
